Results filed as inconclusive are left out. Calls of active or inactive are those of the source. The calls were made as follows, unless noted: active = hit-call score of the fitted dose curve at least 0.9, where 1 is the maximum; inactive = score below 0.9.
What was measured:
[1] = read-out: Monocyte Chemoattractant Protein-1 (MCP1), CCL2 (gene 6347); assay: BSK_LPS_MCP1: BioMAP Diversity Plus: LPS Assay for Monocyte Chemoattractant Protein-1 (MCP1) Biomarker Activity (AID 2283081); conditions: primary human HUVEC with PBMC; actives raise or lower the signal
Outline: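 ELISA read-out of MCP-1 after 24 h chemical dosing of a human umbilical vein endothelial cell/peripheral blood mononuclear cell co-culture stimulated with LPS. Gain or loss of signal fitted relative to DMSO controls.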

[2] = BSK_LPS_PGE2: BioMAP Diversity Plus: LPS Assay for Prostaglandin E2 (PGE2) Biomarker Activity (AID 2283082); conditions: primary human HUVEC with PBMC; actives raise or lower the signal;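 as to AC50: secreted prostaglandin E2 measured by ELISA in LPS-stimulated co-culture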
Outline: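 Endpoint derived from bidirectional curve fitting versus DMSO of ELISA-measured PGE2 in LPS-stimulated human primary vascular co-culture (HUVEC with PBMC) harvested at 24 h.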

[3] = read-out: Macrophage colony-stimulating factor (MCSF), CSF1 (gene 1435); assay: BSK_LPS_MCSF: BioMAP Diversity Plus: LPS Assay for Macrophage colony-stimulating factor (MCSF) Biomarker Activity (AID 2283083); conditions: primary human HUVEC with PBMC; actives raise or lower the signal
Outline: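 HUVEC + PBMC co-culture (human primary), 24 h post-dose; M-CSF by ELISA; gain/loss of signal fitted bidirectionally vs DMSO baseline.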

[4] = read-out: Tissue Factor, F3 (gene 2152); assay: BSK_LPS_TissueFactor: BioMAP Diversity Plus: LPS Assay for Tissue Factor Biomarker Activity (AID 2283084); conditions: primary human HUVEC with PBMC; actives raise or lower the signal
Outline: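 HUVEC/PBMC co-culture, LPS-activated; CD142 ELISA read 24 h post-dose; bidirectional curve fit vs DMSO negative control.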

[5] = read-out: Tumor necrosis factor (Homo sapiens) (UniProt P01375); assay: BSK_LPS_TNFa: BioMAP Diversity Plus: LPS Assay for Tumour Necrosis Factor alpha (TNFa) Biomarker Activity (AID 2283085); conditions: primary human HUVEC with PBMC; actives raise or lower the signal
Outline: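 Primary human vascular co-culture of HUVEC and PBMC; TNFa ELISA 24 h after treatment, analysed as increase or decrease relative to DMSO control.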

[6] = read-out: Vascular cell adhesion molecule 1 (VCAM1), VCAM1 (gene 7412); assay: BSK_LPS_VCAM1: BioMAP Diversity Plus: LPS Assay for Vascular cell adhesion molecule 1 (VCAM1) Biomarker Activity (AID 2283086); conditions: primary human HUVEC with PBMC; actives raise or lower the signal
Outline: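 Primary human vascular co-culture (umbilical vein endothelium plus PBMC) stimulated with LPS received chemical; 24 h later VCAM-1 was read by ELISA. Overt cytotoxicity was assessed by sulforhodamine B staining of parallel cultures at the same time point.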

CD38, CD38 (gene 952) = assay: BSK_SAg_CD38: BioMAP Diversity Plus: SAg Assay for CD38 Biomarker Activity (AID 2283087); conditions: primary human HUVEC with PBMC; actives raise or lower the signal
Outline: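 Fluorescence ELISA of cell-surface CD38 served as the read-out, with either increase or decrease fitted against DMSO controls. Cells were a human umbilical vein endothelium plus PBMC co-culture under SEB/TSST-1 stimulation, measured 24 h after dosing.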

CD40, CD40 (gene 958) = assay: BSK_SAg_CD40: BioMAP Diversity Plus: SAg Assay for CD40 Biomarker Activity (AID 2283088); conditions: primary human HUVEC with PBMC; actives raise or lower the signal
Outline: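 HUVEC/PBMC co-culture, 24 h post-dose; CD40 by ELISA, fluorescence intensity; bidirectional fit vs DMSO negative control.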

CD69, CD69 (gene 969) = assay: BSK_SAg_CD69: BioMAP Diversity Plus: SAg Assay for CD69 Biomarker Activity (AID 2283089); conditions: primary human HUVEC with PBMC; actives raise or lower the signal
Outline: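 HUVEC co-cultured with PBMC were dosed with chemical, and CD69 was measured by ELISA with fluorescence read-out 24 h later. Bidirectional curve fitting used DMSO as negative control and activity baseline.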

[7] = read-out: Monocyte Chemoattractant Protein-1 (MCP1), CCL2 (gene 6347); assay: BSK_SAg_MCP1: BioMAP Diversity Plus: SAg Assay for Monocyte Chemoattractant Protein-1 (MCP1) Biomarker Activity (AID 2283090); conditions: primary human HUVEC with PBMC; actives raise or lower the signal
Outline: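 MCP-1 levels in the endothelial–PBMC SAg co-culture were quantified by ELISA at 24 h post-dosing; both increases and decreases versus DMSO scored. Cytotoxicity monitored by SRB total protein in parallel cultures.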

[8] = read-out: E-selectin (Homo sapiens) (UniProt P16581); assay: BSK_SAg_Eselectin: BioMAP Diversity Plus: SAg Assay for Eselectin Biomarker Activity (AID 2283091); conditions: primary human HUVEC with PBMC; actives raise or lower the signal
Outline: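 E-selectin ELISA readout at 24 h post-dosing in human umbilical vein endothelial cell/PBMC co-culture; gain or loss of signal fitted relative to DMSO baseline.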

[9] = read-out: Monokine induced gamma interferon (MIG), CXCL9 (gene 4283); assay: BSK_SAg_MIG: BioMAP Diversity Plus: SAg Assay for Monokine induced gamma interferon (MIG) Biomarker Activity (AID 2283092); conditions: primary human HUVEC with PBMC; actives raise or lower the signal
Outline: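 HUVEC plus human PBMC co-culture, chemicals dosed and MIG (CXCL9) quantified by ELISA at 24 h. Bidirectional curve fitting against DMSO as negative control and baseline, so both gain and loss of signal count as activity.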

[10] = BSK_SAg_PBMCCytotoxicity: PBMC Cytotoxicity Assessment in the BioMAP Diversity Plus: SAg Assay (AID 2283093); conditions: primary human HUVEC with PBMC;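 also: PBMC viability measured as Alamar Blue reduction fluorescence at 546/580 nm; fitted both ways against DMSO so a hit may be loss or gain of signal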
Outline: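 Compound added to 75,000 PBMC/well for 1 h; SEB and TSST-1 then added at 20 ng/mL final each; 90 h incubation; Alamar Blue 6 h; read 546/580 nm ex/em. Activity fitted bidirectionally relative to DMSO baseline.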

[11] = read-out: Interleukin-8 (IL8), CXCL8 (gene 3576); assay: BSK_SAg_IL8: BioMAP Diversity Plus: SAg Assay for Interleukin-8 (IL8) Biomarker Activity (AID 2283094); conditions: primary human HUVEC with PBMC; actives raise or lower the signal
Outline: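 In this co-culture of human umbilical vein endothelium with peripheral blood mononuclear cells, IL-8 is assayed by ELISA at 24 h. DMSO serves as baseline for bidirectional curve fitting.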

[12] = BSK_SAg_Proliferation: Cell Proliferation Assessment in the BioMAP Diversity Plus: SAg Assay (AID 2283095); conditions: primary human HUVEC with PBMC;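 also: relative cell number as total protein by SRB absorbance in sub-confluent culture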
Outline: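 Readout is SRB-stained protein (560 nm) in a primary human HUVEC and PBMC co-culture; sub-confluent cultures are read at 96 h. Activity is fitted bidirectionally using DMSO as baseline.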

[13] = BSK_SAg_SRB: Viability Assessment in the BioMAP Diversity Plus: SAg Assay (AID 2283096); conditions: primary human HUVEC with PBMC;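 also: cells read one day after compound addition; hits may be either gain or loss of signal compared with DMSO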
Outline: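 Total protein by sulforhodamine B staining, 24 h after dosing, in HUVEC–PBMC co-culture; DMSO-referenced bidirectional fitting.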

[14] = target: human CYP19A1, CYP19A1 (gene 1588) (UniProt P11511); assay: NVS_ADME_hCYP19A1: NovaScreen (NVS) CYP450-related Enzyme Activity (ADME) Assay for human CYP19A1 (AID 2283098; active = hit-call score of the fitted dose curve at least 0.9, where 1 is the maximum)
Chain of human CYP19A1, CYP19A1 (gene 1588) (P11511 whole entry, looked up): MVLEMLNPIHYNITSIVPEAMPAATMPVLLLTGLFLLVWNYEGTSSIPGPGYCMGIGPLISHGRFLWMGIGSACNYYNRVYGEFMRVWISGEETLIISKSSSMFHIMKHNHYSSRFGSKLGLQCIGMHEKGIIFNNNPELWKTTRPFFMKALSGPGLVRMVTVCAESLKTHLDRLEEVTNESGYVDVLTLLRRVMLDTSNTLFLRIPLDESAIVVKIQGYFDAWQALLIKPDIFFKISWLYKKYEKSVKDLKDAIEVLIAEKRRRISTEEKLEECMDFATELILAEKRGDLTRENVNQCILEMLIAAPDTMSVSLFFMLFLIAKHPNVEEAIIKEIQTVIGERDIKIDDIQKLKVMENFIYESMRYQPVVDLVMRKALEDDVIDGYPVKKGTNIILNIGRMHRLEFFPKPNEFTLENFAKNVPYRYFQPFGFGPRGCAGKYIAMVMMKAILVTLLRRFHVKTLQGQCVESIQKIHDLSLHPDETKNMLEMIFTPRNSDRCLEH
Outline: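 Biochem, cell-free; recombinant enzyme + specific substrate; fluorescence intensity at 0.5 h post-dose; 10 uM duplicate primary, conc. series for actives; acetonitrile = negative control/baseline; positive and negative controls on every plate.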

Chain of E-selectin (Homo sapiens) (P16581 whole entry, looked up): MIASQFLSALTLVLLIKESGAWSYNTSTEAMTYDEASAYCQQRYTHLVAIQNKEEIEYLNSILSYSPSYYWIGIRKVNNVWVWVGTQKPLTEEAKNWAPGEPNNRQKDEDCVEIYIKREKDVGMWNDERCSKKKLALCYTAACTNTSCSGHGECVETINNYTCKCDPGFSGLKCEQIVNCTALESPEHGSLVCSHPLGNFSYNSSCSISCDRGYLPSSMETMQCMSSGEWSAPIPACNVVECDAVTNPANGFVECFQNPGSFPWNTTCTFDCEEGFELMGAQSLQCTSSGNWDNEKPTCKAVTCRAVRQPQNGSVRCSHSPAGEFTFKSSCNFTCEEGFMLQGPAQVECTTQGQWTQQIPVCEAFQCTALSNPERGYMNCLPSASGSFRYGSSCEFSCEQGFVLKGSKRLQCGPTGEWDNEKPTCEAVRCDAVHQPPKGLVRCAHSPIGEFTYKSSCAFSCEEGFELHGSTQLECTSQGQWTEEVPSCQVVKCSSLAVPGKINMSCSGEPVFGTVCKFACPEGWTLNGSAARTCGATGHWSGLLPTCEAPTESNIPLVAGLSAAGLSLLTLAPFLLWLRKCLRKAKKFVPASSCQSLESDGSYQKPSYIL
Chain of Tumor necrosis factor (Homo sapiens) (P01375 whole entry, looked up): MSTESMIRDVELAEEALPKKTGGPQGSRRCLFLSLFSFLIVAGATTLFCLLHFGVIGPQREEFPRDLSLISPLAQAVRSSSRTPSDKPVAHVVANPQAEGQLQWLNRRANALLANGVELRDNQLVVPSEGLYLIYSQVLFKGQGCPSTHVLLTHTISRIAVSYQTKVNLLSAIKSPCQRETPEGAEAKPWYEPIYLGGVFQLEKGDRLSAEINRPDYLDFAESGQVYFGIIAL

Compound	outcome [1]	outcome [2]	outcome [3]	outcome [4]	outcome [5]	outcome [6]	outcome (CD38, CD38 (gene 952))	outcome (CD40, CD40 (gene 958))	outcome (CD69, CD69 (gene 969))	outcome [7]	outcome [8]	outcome [9]	outcome [10]	outcome [11]	outcome [12]	outcome [13]	outcome [14]	AC50 [2]	AC50 [6]	AC50 [8]
C#CC(O)C(CC)CCCC (centres undefined)	inactive	inactive	inactive	inactive	inactive	inactive	inactive	inactive	inactive	inactive	inactive	inactive	inactive	inactive	inactive	inactive				
O=C1CCCCC1	inactive	inactive	inactive	inactive	inactive	inactive	inactive	inactive	inactive	inactive	inactive	inactive	inactive	inactive	inactive	inactive				
C=CCCCCCCCCCCCC	inactive	inactive	inactive	inactive	inactive	inactive	inactive	inactive	inactive	inactive	inactive	inactive	inactive	inactive	inactive	inactive				
CC(=O)O	inactive	inactive	inactive	inactive	inactive	inactive	inactive	inactive	inactive	inactive	inactive	inactive	inactive	inactive	inactive	inactive				
CC(N)=O	inactive	inactive	inactive	inactive	inactive	inactive	inactive	inactive	inactive	inactive	inactive	inactive	inactive	inactive	inactive	inactive	inactive			
CC(C)c1cccc(C(C)C)c1NC(=O)NS(=O)(=O)c1cc(C(C)(C)O)co1	inactive		inactive	inactive	inactive	inactive	inactive	inactive	inactive	inactive	inactive	inactive	inactive	inactive	inactive	inactive		1.04 µM (active)		
CC1=C(C)S(=O)(=O)CCS1(=O)=O	inactive	inactive	inactive	inactive	inactive		inactive	inactive	inactive	inactive		inactive	inactive	inactive	inactive	inactive			11.5 µM (active)	3.97 µM (active)
CCOCCOCCO	inactive	inactive	inactive	inactive	inactive	inactive	inactive	inactive	inactive	inactive	inactive	inactive	inactive	inactive	inactive	inactive				

Source: PubChem BioAssay (EPA / NIEHS)
